Screening results: PubChem, National Center for Advancing Translational Sciences (NCATS)
This is a sample that favours compounds with a hit; in the whole collection about 7.7% have one here.
HCMV inh: inhibitors of human cytomegalovirus; HFF cells, HCMV-luciferase reporter, 72 h; hits give low values; activity change, negative = inhibition, % at 57.5 µM; 4.5% of 410,000 active; in the data active means activity change below about -60%; inconclusive means no clear call, values can overlap the other calls; inactive means above about -39%
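Cell-based, HFFs, 1000 cells/well, 16 h 37C; cpds in DMSO + HCMV-luc, MOI 1 PFU/cell; 72 h 37C; OneGlo luminescence after 5 min RT; norm. to buffer vs Salinomycin 10uM.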
Sm TGR inh: blocks Schistosoma mansoni thioredoxin glutathione reductase; AID 485364; Potency, µM (highest dose often 114 µM), actives largely listed as inhibitors; 3% of 360,000 active; Q962Y6; purified TGR, DTNB reduction, TNB absorbance 405 nm; further: nearly all actives have a fitted effect of over 60% in size
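TGR 20 nM + NADPH 100 uM (dispensed conc.), cpd preinc 15 min RT; start with NADPH (500 uM addition) then DTNB (15 mM addition). Kinetic TNB absorbance, 405 nm filter. Four-parameter Hill fit across titration.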
TbPYK inhibitor: inhibitors of Trypanosoma brucei pyruvate kinase | Potency, µM (highest dose often 76.8 µM), actives largely listed as inhibitors | Q57TT1 | 0.12% of 410,000 active | TbPYK enzyme, Kinase-Glo Plus ATP luminescence, 45 min; further: nearly all actives have a fitted effect of over 50% in size
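Activity of T. brucei pyruvate kinase was followed by Kinase-Glo Plus luminescence after the enzyme reacted 45 min at room temperature with 130 uM ADP (final) and substrate. Test compounds were added before ADP at multiple concentrations.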
FMDV antiviral: antivirals against foot and mouth disease virus; FMDV antiviral cell-based qHTS; Potency, µM (top dose mostly 57.9 µM), usual class: inhibitors; 1.2% of 410,000 active; calls by dose curve; tested in HEK293T cells; further: read-out not given here; nearly all actives have a fitted effect of over 45% in size
RE007 growth inh: less growth of the S. pombe RE007 Vpr strain | S. pombe RE007 Vpr strain, BacTiter-Glo ATP luminescence, 24 h | Potency, µM (top dose mostly 92.2 µM), most hits filed as inhibitors | 0.21% of 360,000 active; active means well fitted falling curve with a large enough effect; inconclusive means small, poorly fitted or top-dose-only effect; inactive means no such curve, though single readings can be large or run the other way; further: nearly all actives have a fitted effect of over 50% in size
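Fission yeast strain RE007, carrying one chromosomally integrated HIV-1 vpr copy, was seeded at OD 0.01 in PMG+AL medium with 23 nL pinned compound. After 24 h at 30 °C and 99% humidity, viability was read by BacTiter-Glo luminescence.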
FBPA Giardia inh: inhibitors of Giardia lamblia fructose-1,6-bisphosphate aldolase; A8B2U2; purified Giardia FBPA; Potency, µM (doses to about 59.6 µM), usual class: inhibitors; 0.71% of 290,000 active; AID 2451; further: nearly all actives have a fitted effect of over 55% in size
Target sequence (A8B2U2 whole entry, looked up): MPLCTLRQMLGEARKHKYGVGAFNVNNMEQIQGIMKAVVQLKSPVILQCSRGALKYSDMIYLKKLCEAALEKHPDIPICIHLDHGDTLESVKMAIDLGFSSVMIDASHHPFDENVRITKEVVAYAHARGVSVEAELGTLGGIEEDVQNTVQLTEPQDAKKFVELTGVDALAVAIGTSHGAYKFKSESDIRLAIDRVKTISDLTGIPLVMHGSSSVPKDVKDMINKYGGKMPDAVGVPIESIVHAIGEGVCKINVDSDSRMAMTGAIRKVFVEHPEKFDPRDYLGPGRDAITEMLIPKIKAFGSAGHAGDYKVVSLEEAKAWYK
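40 nM FBPA preincubated 10 min at RT with compound (up to 57.5 uM final), then substrate plus GAPDH/TPI/NAD/arsenate coupling and diaphorase/resazurin added. Fluorescence read after 20 min at RT, 525/598 nm.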
Numbers stand for hits; . = inactive; ? = inconclusive; / = no result given; [ ] = remark or other dose. Unless noted, the call rests on the fitted dose curve; in most records, active means well fitted curve in the direction sought with a large enough effect; inconclusive means small, poorly fitted or top-dose-only effect, or another doubt; inactive means no such curve, though single readings can be large; an effect the other way counts as inactive or inconclusive.

SMILES	HCMV inh	Sm TGR inh	TbPYK inhibitor	FMDV antiviral	RE007 growth inh	FBPA Giardia inh
O=C(O)c1ccc(OCc2ccc(C(=O)O)o2)cc1	.	.	.	.	.	.
CCOc1ccccc1NS(=O)(=O)c1c(C(=O)OC)sc2cccc(F)c12	.	.	.	.	/	/
O=c1c2ccccc2sn1-c1ccc(Cl)cc1	.	/	32µM	.	8.9µM	/
CCN(CC(=O)NCc1ccc(Cl)cc1)C(=O)c1ccc2cc(OC)ccc2c1	.	.	.	.	.	.
FC(F)(F)c1nc(-c2ccncc2)ncc1-c1nnnn1-c1ccccc1	.	.	.	.	.	/
COc1ccc(C(=O)C2CCCN(Cc3cccn3-c3ccc(Cl)cn3)C2)c(OC)c1 (stereo unspecified)	?	.	.	20µM	.	.
COc1cccc(C(=O)C2CCCN(C/C=C/c3ccccc3OC)C2)c1 (stereo unspecified)	.	?	.	.	.	.
O=C(NCCCc1nc2ccccc2n1Cc1cccc(Cl)c1)c1ccco1	-75.9	.	.	?	/	/
Cc1nc(S(=O)(=O)c2ccc(Cl)cc2)c(NCc2ccccc2)o1	.	40µM	.	.	.	.
COC1=C(N)C(=O)c2nc(C)ccc2C1=O	.	/	.	10µM	.	/
CCn1c(=O)c([N+](=O)[O-])c(NCCc2ccc(OC)c(OC)c2)c2ccccc21	-71.8	.	.	22.4µM	.	.
Cc1occc1C(=O)NCCCc1ccccc1	.	?	.	.	.	.
O=C(COc1ccccc1F)Nc1nnc(SCc2cc(=O)n3ccccc3n2)s1	.	.	.	.	/	/
CC(C)OC(=O)CSc1nnc(-c2ccc(O)cc2)n1Cc1ccccc1	.	.	.	.	.	.
COc1ccc(CNc2cc(C)ccn2)c(O)c1	.	7.1µM	.	.	.	.
O=C(Nc1cccnc1)Nc1cc(Cl)cc(Cl)c1	-61	.	.	?	.	.
O=C1C=CC(=O)c2c(O)c(N3CCN(CCO)CC3)c(Cl)c(O)c21	-100	/	?	?	63µM	/
CCC1CC2CC3c4[nH]c5ccc(OC)cc5c4CCN(C2)C13 (stereo unspecified)	/	/	.	/	/	/
Cc1ccc(C(C)C)c(O)c1C(=O)O	-62.9	/	.	.	.	/
Cc1nc(N2CCCC2)ncc1C(=O)Nc1ccccc1	.	.	.	.	/	/
COc1cc(/C=C/C(=O)c2ccccc2O)cc(OC)c1OC	.	?	.	31.6µM	.	.
CC(C)Sc1ncc(Cl)c(C(=O)N(Cc2ccc(F)cc2)C2CCS(=O)(=O)C2)n1 (stereo unspecified)	.	.	.	.	/	/
O=C1CC(NC23CC4CC(CC(C4)C2)C3)C(=O)N1c1ccc2c(c1)OCO2 (stereo unspecified)	.	45µM	.	.	.	.
COc1cc2c(c(OC)c1OC)C(c1ccc3c(c1)OCO3)CC(=O)O2 (stereo unspecified)	.	/	.	.	.	.
Cc1ccccc1-c1ccc2c(c1)O[C@@H](CN(C)C(=O)Nc1ccc(C(F)(F)F)cc1)[C@H](C)CN([C@@H](C)CO)S2(=O)=O	-76	/	.	.	.	/
SMILES	HCMV inh	Sm TGR inh	TbPYK inhibitor	FMDV antiviral	RE007 growth inh	FBPA Giardia inh
COCCn1c(C)cc(C(=O)COC(=O)CNC(=O)c2ccccc2)c1C	.	.	.	25µM	.	.
CCN(CC)c1ccc(C2Nc3cccc4cccc(c34)N2)c(O)c1	.	22.4µM	.	.	.	?
CO[C@@H]1COC(=O)[C@H](C)NC(=O)C/C=C\[C@@H](C)[C@@H](NS(=O)(=O)c2ccc(C)cc2)COC(=O)C/C=C\[C@@H]1C	/	/	/	/	/	.[12.9 µM]
CC1(C)S[C@@H]2[C@H](NC(=O)[C@H](N)c3ccccc3)C(=O)N2[C@@H]1C(=O)OCOC(=O)[C@@H]1N2C(=O)C[C@@H]2S(O)(O)C1(C)C	/	/	.	/	/	/
O=C(Nc1cccc(C(=O)OCc2cc(=O)n3c4c(sc3n2)CCCC4)c1)c1cccc(F)c1	-74	.	.	.	/	/
CCOC(=O)[C@]1(C#N)[C@@H]2C=CC(C(C)=O)=CN2[C@@H](C(N)=O)[C@@H]1c1ccsc1	.	39.8µM	.	.	.	?
COC(=O)c1ccccc1NC(=O)c1noc2c1CSc1ccccc1-2	.	3.5µM	.	.	/	/
O=S(=O)(CCc1ccccc1)c1nnnn1-c1ccccc1	/	/	/	/	/	.
CCc1ccc(OCc2ccc(C(=O)O)o2)cc1	.	35µM	.	.	.	.
COc1cc(/C=C/C(=O)c2ccc3c(c2)OCCO3)cc(Br)c1OCC(=O)N(C)C	-97.4	.	.	7.94µM	.	.
O=S(=O)(c1cccc(-c2csc(-c3cccnc3)n2)c1)N1CCOCC1	?	.	.	.	.	.
Cc1cccc(-c2cc(N3CCCN(C)CC3)n3nccc3n2)c1	.	/	.	.	.	/
O=C1C=CC(=O)C(C2=C3C(=O)N(CCc4ccccc4)CC(=O)N3CCC2)=C1	-99.1	0.282µM	2.51µM	?	.	17.7µM
O=C(NCc1cccnc1)c1cc(Sc2ccc(F)cc2F)nc2ccccc12	-64	.	.	?	.	.
CCCCCCCCCCCCCC(=O)OC(C)C	/	/	.	/	/	/
CCOc1ccc(-c2cccc(NS(=O)(=O)c3ccccc3C(F)(F)F)c2)nn1	.	.	.	.	/	/
Cc1ccc(CNC(=O)C2CCCN(c3nnc(-n4c(C)ccc4C)s3)C2)cc1 (stereo unspecified)	.	?	.	.	/	/
N/N=C(/Cc1nc2ccccc2[nH]1)c1ccc([N+](=O)[O-])cc1	.	.	.	.	12.6µM	.
CO[C@H]1[C@H](NC(=O)c2ccco2)c2ccccc2C12CCN(Cc1cccn1-c1ccccn1)CC2	/	/	/	.	/	/
Cc1occc1C(=O)NCCCCNC(=O)c1ccoc1C	-98	.	.	.	.	.
Cc1cc(C(=O)COc2cc(F)ccc2[N+](=O)[O-])c(C)n1CC1CCCO1 (stereo unspecified)	-66	/	.	.	.	/
O=C(NCc1ccc2c(c1)OCO2)c1ccc2c(c1)N(Cc1c(F)cccc1Cl)C(=O)c1ccccc1S2	.	.	.	.	/	/
